40 compounds from PubChem BioAssay (Tox21) can be followed below.

Records with an inconclusive call do not appear. Values without a mark were called inactive. Calls of active or inactive are those of the source. Calls follow the shape of the dose curve; as a rule, active = well fitted cell-killing curve with a large enough effect in the repeat runs; inconclusive = weak or mixed curves, or effect the other way; inactive = no such curve, though single readings can be large or run the other way.
% is scaled to controls: 0 for no effect and ±100 for the full control effect; potency is read from the fitted curve at half-maximal effect.

A short description of this assay: qHTS assay to identify small molecule agonists of the estrogen receptor alpha (ER-alpha) signaling pathway in the presence of an antagonist - cell viability counter screen (AID 1259386). Also: nearly all actives have a fitted effect of over 30% in size. The note with it: VM7Luc4E2 viability, CellTiter-Fluor fluorescence, 22 h; series mostly up to 92.4 µM; activity change, negative = cytotoxicity: at the top concentration. An excerpt:
National Center for Advancing Translational Sciences [NCATS]
NIH Chemical Genomics Center [NCGC]
U.S. Environmental Protection Agency [EPA]
National Institutes of Environmental Health Sciences [NIEHS]
National Toxicology Program [NTP]
U.S. Food and Drug Administration [FDA]
Estrogen receptor (ER), a member of nuclear hormone receptor plays an important role in development, metabolic homeostasis and reproduction. Two subtypes of ER, ER-alpha and ER-beta, have similar expression patterns with some uniqueness in both types. Endocrine disrupting chemicals (EDCs) and their interactions with steroid hormone receptors like ER causes disruption of normal endocrine function. Therefore, it is important to understand the effect of environmental chemicals in ER signaling pathway. For identifying ER agonists, VM7Luc4E2 cell line has been used in the current assay.
VM7Luc4E2 cell line (provided by Denison MS, University of California) endogenously expresses full-length ER-alpha and is stably transfected with a plasmid containing four estrogen responsive elements (ERE) upstream of a luciferase reporter gene. This current screening for measuring luciferase reporter gene activity using VM7Luc4E2 cells against Tox21 10K library collection is a confirmation study on agonist mode screening in presence of ER-antagonist (ICI-182,780) at 10.0nM final concentration. The cytotoxicity of the compounds was tested in parallel by measuring the cell viability using CellTiter-Fluor assay system (Promega, Madison, WI) in the same wells.
Tox21 Assay Protocol Summary:
VM7Luc4E2 cells were cultured in phenol red free assay medium containing 10% charcoal stripped FBS for 5 days prior to the assay. The cells were dispensed at 4,000 cells in 4uL of assay medium per well into white wall/solid-bottom 1536-well plates (Corning Life Sciences, Corning, NY) using a Multidrop Combi (Thermo Fisher Scientific Inc., Waltham, MA) dispenser. After the assay plates were incubated at 37C and 5% CO2 for 24hr, 1uL of 10.0nM (final concentration) ICI-182,780 or assay buffer was added using two separate tips of Flying Reagent Dispenser (FRD, Aurora Discovery, San Diego, CA). Then 23nL of compounds dissolved in DMSO at 15 concentrations and positive controls or DMSO only was transferred to the assay plates by a Pintool station (Wako, San Diego, CA). The assay plates were incubated at 37C and 5% CO2 for 22hr. After 21hr incubation at 37C, 1uL/well CellTiter-Fluor reagent (Promega Corporation, Madison, WI) was added to each well using FRD and after 1hr incubation at 37C and 5% CO2, the fluorescence signal was measured on ViewLux plate reader (PerkinElmer, Shelton, CT).
Background: In qHTS, concentration-response curves come from the screen itself.
In the case of `Clc1cccc(C(c2ccc3nc[nH]c3c2)n2ccnc2)c1` (stereo not given), the “activity change, negative = cytotoxicity” value is 2.79% [at 42.5 µM]. In the case of `CCC(CC)C(=O)O`, the “activity change, negative = cytotoxicity” value is 3.63%.

In the case of `COc1cc(C)c(Cc2cnc(N)nc2N)cc1OC`, the “activity change, negative = cytotoxicity” value was 5.92% [at 42.5 µM]. Take `CCN(CC)CC(=O)OCC(=O)[C@@]1(O)CC[C@H]2[C@@H]3CCC4=CC(=O)CC[C@]4(C)[C@H]3[C@@H](O)C[C@@]21C`: the “activity change, negative = cytotoxicity” value is -0.524% [at 42.5 µM]. `CCn1nc(Cc2ccccc2)cc1C1CCN(C[C@H]2C[C@H](N(C)[C@@H](C(=O)O)C(C)C)C[C@@H]2c2cccc(F)c2)CC1`: the “activity change, negative = cytotoxicity” value was -9.42%. As for `C[C@H](N)C(=O)N[C@@H](C)C(=O)NC1[C@H]2CN(c3nc4c(cc3F)c(=O)c(C(=O)O)cn4-c3ccc(F)cc3F)C[C@@H]12` (stereo not given in full), the “activity change, negative = cytotoxicity” value was 0.69% [at 42.5 µM]. Still for that read-out and setting: then `CCCCCCCCCC(C)C=O` (stereo not given), with 1.89%; and `CCCC(=O)OCc1ccccc1`, with 1.7%. For the compound `Nc1ccc(C(=O)Oc2ccccc2)c(O)c1`, the “activity change, negative = cytotoxicity” value is -4.61% [at 42.5 µM].

Regarding `O=P(c1ccccc1)(c1ccccc1)c1ccccc1`, the “activity change, negative = cytotoxicity” value is 1.71%.

On to `N#CCCCC(C#N)CCC#N` (stereo not given), for which the “activity change, negative = cytotoxicity” value is -4.09%.

On to `CCCCCCCCNC`, for which the “activity change, negative = cytotoxicity” value was 1.36%. With `COc1ccc(/C(C)=C/C(=O)O)c(OC)c1`, the “activity change, negative = cytotoxicity” value was 5.15% [at 42.5 µM]. With `Cc1ccc(S(=O)(=O)NC(=O)NC2CCCC2)cc1`, the “activity change, negative = cytotoxicity” value is 0.765% [at 42.5 µM]. Consider `c1ccc(CCNc2nc(-c3ccccc3)cs2)cc1`, for which the “activity change, negative = cytotoxicity” value is 1.45% [at 42.5 µM].

For `C[C@]12CCC(=O)C=C1[C@@H]1C[C@@H]1[C@H]1[C@@H]3[C@@H]4C[C@@H]4[C@@]4(CCC(=O)O4)[C@@]3(C)CC[C@@H]12`, the “activity change, negative = cytotoxicity” value is -0.212% [at 42.5 µM].

As for `O=C(O)COCC(=O)O`, the “activity change, negative = cytotoxicity” value was 1.58%.

On to `CCc1c(C)[nH]c2c1C(=O)C(CN1CCOCC1)CC2` (stereo not given), for which the “activity change, negative = cytotoxicity” value is -0.274% [at 42.5 µM]. Take `SCCOCCOCCS`: the “activity change, negative = cytotoxicity” value was -0.84%. On the same count and under the same terms, the same measure for `CC(C)(C)NCC(O)COc1ccc(NC(=O)NC2CCCCC2)cc1` (stereo not given): -10.1% [at 42.5 µM]; for `O=C(O)c1cccc(C(=O)O)c1C(=O)O`: 4.59%; for `CC(C)Cc1nccs1`: 0.921%.

As for `Sc1nc(S)nc(S)n1`, the “activity change, negative = cytotoxicity” value was 2.04% [at 42.5 µM]. In the case of `O=C(Nc1ccc2c(c1)Cc1ccccc1-2)C(F)(F)F`, the “activity change, negative = cytotoxicity” value was -3.39%. Still for that read-out and setting: then `CCc1cnc(C(=O)O)c(C(=O)O)c1`, with 1.33%.

With `O=C(OCCCCCOC(=O)c1ccccc1)c1ccccc1`, the “activity change, negative = cytotoxicity” value is -1.54%. With `Nc1nc(Cl)nc2c1ncn2[C@H]1C[C@H](O)[C@@H](CO)O1`, the “activity change, negative = cytotoxicity” value is 5.12%. In the case of `Nc1ccc(-c2ccc(F)cc2)cc1`, the “activity change, negative = cytotoxicity” value is 0.169%. Turning to `O=C1c2ccccc2C(=O)c2c1ccc(O)c2O`, the Potency was 26.6 µM (active).

As for `CC(=O)CC/C=C(\C)CC/C=C(\C)CC/C=C(\C)CCC=C(C)C`, the “activity change, negative = cytotoxicity” value was 6.07% [at 42.5 µM]. For the compound `C=Cc1ccc(C=C)cc1`, the “activity change, negative = cytotoxicity” value is 1.7%. For `Cc1ccccc1CCO`, the “activity change, negative = cytotoxicity” value is -0.189%. Consider `CCOc1cc(OCC)c(C(C)=O)cc1OCC`, for which the Potency was 21.3 µM (active). Turning to `CC(COc1ccccc1)NC(C)C(O)c1ccc(O)cc1` (stereo not given), the “activity change, negative = cytotoxicity” value is -9.16% [at 42.5 µM].

For `CC(C)(O)C(=O)O`, the “activity change, negative = cytotoxicity” value is -0.624%.

`CC(=O)c1ccc(Cl)c(Cl)c1Cl`: the “activity change, negative = cytotoxicity” value was 3.2%.

With `CCCCCCCCCCCCSC#N`, the “activity change, negative = cytotoxicity” value is -5.03%. `CC(C)NC(=O)c1ccccc1N`: the “activity change, negative = cytotoxicity” value was 6.81%. On to `O=C(O)c1ccc2c(c1)nc(C(=O)NC1CCN(C3CC3)CC1)n2Cc1cc(-c2ccc(Cl)s2)on1`, for which the activity change, negative = cytotoxicity was 7.53% [at 19 µM]. Turning to `CC1(COc2ccc(CC3SC(=O)NC3=O)cc2)CCCCC1` (stereo not given), the “activity change, negative = cytotoxicity” value is -5.12% [at 42.5 µM].
